# Measurements reported in PubChem BioAssay AID1508602 (The Scripps Research Institute Molecular Screening Center, 2020).
# Hit rate of the full screen: of about 650,000 compounds, about 6,800 (1%) were called active. The sample as a whole holds a higher share of actives than the screen did. Unmarked numbers belong to inactive results. No stated cut-off is given here; in the data, active means activation above about 4.9%; inactive means the rest.
# Target: G-protein coupled receptor 151 (Homo sapiens) (UniProt Q8TDV0)
# Test: activators of human GPR151, primary screen, cell-based, PathHunter beta-arrestin, luminescence (AID 1508602);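 further: 0% = median of compound wells and 100% = cells with positive control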
# Details: PathHunter beta-arrestin GPR151 cells, at 11.2 µM, hits give high values
# G-protein coupled receptor 151 (Homo sapiens), sequence (Q8TDV0 whole entry, looked up): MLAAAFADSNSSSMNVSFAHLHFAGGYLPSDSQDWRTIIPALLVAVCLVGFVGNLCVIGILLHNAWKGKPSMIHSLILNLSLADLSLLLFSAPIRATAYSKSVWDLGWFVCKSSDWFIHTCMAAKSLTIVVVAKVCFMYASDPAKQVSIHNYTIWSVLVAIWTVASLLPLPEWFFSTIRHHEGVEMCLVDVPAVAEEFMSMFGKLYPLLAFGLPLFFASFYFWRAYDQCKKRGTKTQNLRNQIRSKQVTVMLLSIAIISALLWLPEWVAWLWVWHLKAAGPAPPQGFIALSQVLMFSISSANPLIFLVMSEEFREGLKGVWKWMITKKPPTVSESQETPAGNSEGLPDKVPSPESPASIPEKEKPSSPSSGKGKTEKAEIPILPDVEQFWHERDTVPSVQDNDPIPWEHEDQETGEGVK
row,SMILES,activation
1,Cn1ncc2c(Nc3cccc(S(=O)(=O)Nc4cccc(C(F)(F)F)c4)c3)ncnc21,-0.0154%
2,COC(=O)NCCOc1ccc(C(C)(C)C)cc1,0.726%
3,COc1ccccc1/C=C(/C#N)c1nc2ccccc2[nH]1,-0.79%
4,Cc1cc(NC(=O)CSc2nnc3c(n2)[nH]c2ccc(S(=O)(=O)N4CCOCC4)cc23)no1,-0.982%
5,Cc1cccc(N(C)C(=O)C2CCCN(S(=O)(=O)c3c(C)noc3C)C2)c1 (configuration not stated),0.213%
6,COc1cccc(CNC(=O)CCC(=O)N2CC(C)Oc3ccc(C)cc32)c1 (configuration not stated),0.215%
7,CC1CCN(CCCNc2nc(=S)[nH]c3ccccc23)CC1,-3.01%
8,O=C(NNS(=O)(=O)c1ccc2ccccc2c1)Nc1ccc(F)cc1F,-1.26%
9,O=C(N/N=C\c1ccccc1)c1ccccn1,-3.62%
10,O=C(Cn1c(=O)n(Cc2cccs2)c(=O)c2cccnc21)Nc1ccc(F)cc1,5.75% (active)
11,O=C1CCC(CCNCCOc2ccc(F)cc2)N1CCc1ccccc1 (configuration not stated),-0.404%
12,CC(C)(C)NC(=O)C1CC(c2ccccc2Cl)=NO1 (configuration not stated),1.12%
13,CCn1c(SCC(=O)O)nc2sc3c(c2c1=O)CC(C)(C)OC3,-0.501%
14,COC(=O)C1=CN(Cc2ccc(F)cc2)C=C(C(=O)OC)C1c1ccc(OC)c(OC)c1,-0.344%
15,CCOc1ccc(NC(=O)N2CCC(N(C)CCC(C)C)CC2)cc1,-0.0877%
16,CCOC(=O)c1cc2c(C)n(Cc3ccccc3)c(C)c2cc(C(=O)OCC)c1=O,-0.0778%
17,O=C(C1CC1)N1CC[C@H]2[C@H](CCCN2C/C=C/c2ccco2)C1,0.174%
18,COc1ccc(C2C(C#N)=C(N)Oc3c2c(C)nn3-c2ccccc2)cc1 (configuration not stated),8.46% (active)
19,COC(=O)C1=CN(Cc2ccc(Cl)cc2)C=C(C(=O)OC)C1c1cc(OC)c(O)c(OC)c1,8.56% (active)
20,O=C(Nc1ccccc1)/C(=C\c1ccco1)NC(=O)c1cccc(Cl)c1,0.512%
21,O=C(CCCCn1c(=O)[nH]c2ccccc2c1=O)N1CCN(c2cccc(Cl)c2)CC1,-0.11%
22,Cc1ccc(N(CC(=O)N/N=C/c2ccc(C)c(C)c2C)S(C)(=O)=O)cc1,0.882%
23,COc1cc2ccccc2cc1C(=O)Nc1ccc2c3c(cccc13)CC2,1.02%
24,O=C1N[C@@H](Cc2ccc(Cl)cc2)C(=O)N2C[C@@H](NCc3nc(-c4ccc(F)cc4)cs3)C[C@@H]12,-2.22%

row,SMILES,activation
1,Cc1ccc[n+](-c2ncnc(N)c2[N+](=O)[O-])c1,6.28% (active)
2,CCN(Cc1ccccc1)C(=O)Nc1ccc(-c2cn[nH]c2)cc1OCCN(C)C,0.0869%
3,COc1ccc([N+](=O)[O-])cc1N1C(=O)c2ccc(-c3nc4ccccc4c(=O)o3)cc2C1=O,2.31%
4,CC1=C(C(=O)OCCOc2ccccc2)C(c2ccccc2F)NC(=O)N1 (configuration not stated),-1.1%
5,Cc1cc(N2CCOCC2)ccc1/C=C1\C(=O)NC(=S)N(c2ccccc2)C1=O,0.368%
6,O=C1NC(=O)N(c2cccc(Br)c2)C(=O)/C1=C/c1cccc([N+](=O)[O-])c1,1.88%
7,COC(=O)[C@@H]1CC(O)CN1C(=O)C12CC3CC(CC(C3)C1)C2 (some centres not stated),6.17% (active)
8,CCc1cc2cc(OC)ccc2nc1SCC(=O)Nc1nccs1,0.182%
9,CC(C)CCn1nnnc1CN1CCN(c2ccccc2F)CC1,-0.0283%
10,O=C(COc1ccc(CO)cc1)Nc1ccc(Cl)c(Cl)c1,8.11% (active)
11,Cc1ccc(C(=O)Oc2ccccc2/C=N/N=C2\NC(=O)C(CC(=O)O)S2)cc1 (configuration not stated),7.49% (active)
12,COc1ccc(-c2cc(N)n(S(=O)(=O)c3ccc([N+](=O)[O-])cc3)n2)c(OC)c1,-0.106%
13,O=[N+]([O-])c1ccc(OCc2nnc(SCCN3CCOCC3)n2-c2ccccc2)cc1,0.574%
14,COCCNc1nc2nonc2nc1N1CCC(N2C[C@@H](C)O[C@@H](C)C2)CC1,-0.822%
15,O=C(NC1CC1)c1ccc(-c2nc(NCCN3CCOCC3)c3[nH]cnc3n2)cc1,2.27%
16,Cc1nn(-c2ccccc2)c2c1C(c1ccc(-c3ccccc3)cc1)C(C#N)=C(N)O2 (configuration not stated),-3.52%
17,COc1ccccc1-c1cc(N)n(S(=O)(=O)c2ccccc2)n1,-0.0893%
18,CCN(CC)c1nc(Nc2ccccc2)nc(Nc2ccc(NC(C)=O)cc2)n1,-0.926%
19,COC(=O)CN1C=C(C(=O)OC)C(c2ccc(OC)c(O)c2)C(C(=O)OC)=C1,6.57% (active)
20,CCOC(C(=O)c1ccccc1)c1ccccc1 (configuration not stated),-0.174%
21,Cc1ccc(-c2cnn3ccc(NCc4cccnc4)nc23)cc1C,-1.12%
22,O=C(Nc1ccc(Cl)c(-c2nc3ccccc3o2)c1)c1cc([N+](=O)[O-])ccc1Cl,0.267%
23,COC(=O)NNC(=S)Nc1cc(S(=O)(=O)N(C)C)ccc1C,6.15% (active)
